Screening data deposited in PubChem BioAssay by National Center for Advancing Translational Sciences (NCATS).
Compounds with a hit are over-represented: about 9.9% of the library has one in this group of screens.
Tau FP inhib – tau fibrillization inhibition (FP). hit rate 0.39% among 280,000. P10636. K18 P301L tau heparin fibrillization, Alexa594 FP, 6 h. Potency, µM (series often up to 57.7 µM), inactives show top-dose activity, negative = inhibition, usual class: inhibitors; also: nearly all actives have a fitted effect of over 55% in size
Target sequence (P10636 561-689 P618L limits assumed): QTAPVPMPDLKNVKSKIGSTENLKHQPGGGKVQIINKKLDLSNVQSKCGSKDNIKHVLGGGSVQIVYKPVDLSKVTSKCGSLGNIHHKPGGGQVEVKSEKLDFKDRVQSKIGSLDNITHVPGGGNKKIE
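K18 P301L tau (15 uM unlabeled/0.24 uM Alexa 594-labeled, final) + compound + heparin 20 uM final; 100 mM NaOAc pH 7; 6 hr 37 C; ThT 30 uM final added, 1 hr RT; FP ex 555/em 632 nm.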
ALDH1A1 inh – inhibitors of human aldehyde dehydrogenase 1A1; P00352; AID 1030; Purified ALDH1A1, NADH fluorescence, propionaldehyde substrate; Potency, µM (doses to about 75.3 µM), for the others: top-dose activity, negative = inhibition, actives largely listed as inhibitors; hit rate 7.3% among 220,000; active = well fitted inhibition curve with a large enough effect, not every such curve was filed as active; inconclusive = small, poorly fitted or top-dose-only effect, or another doubt; inactive = no such curve, though single readings can be large or run the other way;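 also: plate controls were no enzyme wells and a reference inhibitor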
Tau fluor counter – counter-screen for tau fibril formation inhibitors; tau K18 P301L Alexa594 fluorescence, heparin fibrillization; Potency, µM (highest dose often 57.7 µM), for inactives: top-dose activity change, negative = decrease; hit rate 0.93% among 280,000; AID 1463; also: nearly all actives have a fitted effect of over 55% in size
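Human tau K18 P301L (15 uM unlabeled, 0.24 uM Alexa 594-labeled) in 100 mM sodium acetate pH 7 with 20 uM heparin, 6 hr at 37 C. ThT 30 uM added, 1 hr ambient; Alexa 594 FP and total fluorescence read at 555/632 nm.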
JMJD2E inh – inhibitors of human JMJD2E histone demethylase | B2RXH2 | JMJD2E catalytic domain, FDH-coupled NADH fluorescence (FDH is formaldehyde dehydrogenase) | Potency, µM (highest dose often 57.1 µM), for the others: at the top dose activity change, negative = inhibition, usual class: inhibitors | hit rate 1.6% among 230,000; active = well fitted inhibition curve with a large enough effect, not every such curve was filed as active; inconclusive = small, poorly fitted or top-dose-only effect, or another doubt; inactive = no such curve, though single readings can be large or run the other way;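 also: 0% = wells with enzyme and -100% = buffer wells without enzyme; nearly all actives have a fitted effect of over 50% in size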
Target sequence (B2RXH2 1-337 limits assumed): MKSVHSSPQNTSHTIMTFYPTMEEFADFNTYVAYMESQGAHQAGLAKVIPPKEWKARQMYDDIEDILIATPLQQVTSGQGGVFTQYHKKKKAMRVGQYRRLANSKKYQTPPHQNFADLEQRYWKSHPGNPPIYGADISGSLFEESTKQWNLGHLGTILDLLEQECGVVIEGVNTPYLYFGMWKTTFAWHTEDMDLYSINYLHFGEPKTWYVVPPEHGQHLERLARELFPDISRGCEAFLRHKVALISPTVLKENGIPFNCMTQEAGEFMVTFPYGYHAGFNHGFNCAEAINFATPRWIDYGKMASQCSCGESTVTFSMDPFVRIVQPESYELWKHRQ
Tau fibril ThT – blocks human tau fibril formation measured by thioflavin T; recombinant tau K18 P301L, heparin-induced fibrillization, ThT fluorescence; AID 1460; P10636; Potency, µM (doses to about 57.4 µM), for inactives: at the highest dose activity, negative = inhibition, hits mostly inhibitors; hit rate 2.1% among 270,000; also: nearly all actives have a fitted effect of over 55% in size
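Using a mix of unlabeled (15 uM) and Alexa 594-labeled (0.24 uM) tau K18 P301L, heparin-triggered fibrillization over 6 hr at 37 C was scored by ThT fluorescence.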
HPGD inh – blocks human HPGD enzyme activity | purified HPGD, NADH fluorescence kinetic, PGE2 substrate | Potency, µM, for the others: at the top dose activity change, negative = inhibition, actives largely listed as inhibitors | hit rate 4.3% among 150,000; active = well fitted inhibition curve with a large enough effect, not every such curve was filed as active; inconclusive = small, poorly fitted or top-dose-only effect, or another doubt; inactive = no such curve, though single readings can be large or run the other way
Target sequence (P15428 whole entry, looked up): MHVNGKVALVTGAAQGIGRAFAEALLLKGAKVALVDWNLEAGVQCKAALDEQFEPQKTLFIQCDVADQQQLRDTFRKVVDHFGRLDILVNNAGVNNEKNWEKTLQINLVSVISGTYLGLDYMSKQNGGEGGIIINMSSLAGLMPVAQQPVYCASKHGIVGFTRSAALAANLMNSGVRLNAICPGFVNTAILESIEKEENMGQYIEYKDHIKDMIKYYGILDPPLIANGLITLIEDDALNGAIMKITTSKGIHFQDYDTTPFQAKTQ
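20 nM HPGD preincubated 15 min at room temperature with compound in 50 mM Tris-HCl pH 8, 0.01% Tween 20. Started with 1 mM NAD+ and 30 uM prostaglandin E2; NADH fluorescence (360/450 nm) read 5 times over 30-s intervals, last minus first.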
Starred values were filed as active, the others as inactive; ? = inconclusive; nt = no result given; [ ] = dose if it differs, or a comment. Unless noted, calls follow the shape of the dose curve; as a rule, active = well fitted curve in the direction sought with a large enough effect; inconclusive = small, poorly fitted or top-dose-only effect, or another doubt; inactive = no such curve, though single readings can be large; an effect the other way counts as inactive or inconclusive. Unless noted, % is scaled to controls: 0 for no effect and ±100 for the full control effect; potency is read from the fitted curve at half-maximal effect.

SMILES | Tau FP inhib | ALDH1A1 inh | Tau fluor counter | JMJD2E inh | Tau fibril ThT | HPGD inh
CC1CCCC/C1=N\NS(=O)(=O)c1ccc(Br)cc1 (stereo not given) | -2.8% | 4.47µM* | -10.0% | -0.3% | -9.7% | 1.0%
O=C1c2ccccc2NC(c2ccc(-c3ccc(Br)cc3)o2)N1O (stereo not given) | 0.0% | 0.8% | ? | ? | ? | -27.5%
CC(O)CNC(=O)c1ccc(-c2nn(C)c(=O)c3ccccc23)cc1 (stereo not given) | 6.9% | 13.8% | -4.5% | -1.0% | -5.9% | 28.2µM*
O=c1[nH]c2cc3c(cc2cc1CN(CCCO)Cc1nnnn1Cc1ccc(F)cc1)OCO3 | 5.5% | ? | 4.2% | ? | -0.9% | ?
O=C(O)C[C@H](Cc1ccccc1)C(=O)O | nt | -2.1%[13.5 µM] | nt | nt | nt | -7.7%
CCNc1oc(COc2ccccc2F)nc1C#N | -5.6% | ? | -14.8% | -4.0% | -15.6% | 14.1µM*
COC1=C(Nc2ccc(C)cc2)C(=O)c2ccccc2C1=O | ? | 5.01µM* | ? | 14.1µM* | 8.91µM* | 11.2µM*
O=c1[nH]c2ccc(S(=O)(=O)N3CCCCC3)cc2[nH]c1=O | 3.6% | 12.9% | 9.6% | ? | 3.5% | -19.3%
CCN1CCN(c2cc(C)c3cc(NC(=O)c4cccc(Cl)c4)ccc3n2)CC1 | 6.9% | nt | 14.1µM*[quencher] | nt | ? | nt
CCOC(=O)C1=C(NC(=S)NC(=O)c2ccccc2)c2ccccc2CC1(C)CC (stereo not given) | -5.3% | 12.6µM* | -20.9% | -1.3% | -13.5% | -5.2%
NC(=O)CC(NC(=O)c1ccccc1)c1ccc(NCc2ccc(F)cc2)c([N+](=O)[O-])c1 (stereo not given) | 2.3% | nt | -20.1% | -14.5% | 25.1µM* | nt
O=[N+]([O-])c1ccc(-c2csc(N3CCc4ccccc4C3)n2)cc1 | 11.1% | -11.2% | ? | 12.6% | 5.01µM* | -6.3%
CN(C)c1ccnc(N(Cc2ccccc2)Cc2ccccc2)c1C#N | 6.5% | ? | -19.3% | -5.7% | -17.6% | -11.5%
O=C(CSc1nc(-c2ccccc2)[nH]c1-c1ccccc1)Nc1ccc2c(c1)OCO2 | 2.2% | nt | 7.08µM*[quencher] | nt | ? | nt
Cc1ccc(S(=O)(=O)N2CCCN(S(=O)(=O)c3ccc(C)cc3)CC2)cc1 | 2.6% | ? | -0.2% | 3.8% | 6.9% | -10.2%
COc1ccc(/C=C/C(=O)Nc2ccc3nc(N4CCC(C)CC4)cc(C)c3c2)cc1 | 13.1% | nt | 3.98µM*[quencher] | nt | ? | nt
CCCn1c(=O)c2sccc2n2c(CCCC(=O)N3CCN(c4cccc(C)c4C)CC3)nnc12 | 14.0% | nt | -1.4% | nt | -5.8% | nt
Cc1ccc2c(c1)C(=O)C(=O)N2CC(=O)Nc1ccccc1NC(=O)c1ccccn1 | -5.4% | nt | -7.3% | 4.8% | nt | nt
COC(=O)c1c(SCC(=O)Nc2cccc(C(F)(F)F)c2)[nH]c2ccccc2c1=O | -8.2% | nt | 15.8µM*[quencher] | nt | 14.1µM* | nt
CC(C)N(C(=O)COC(=O)c1ccccc1C(=O)c1ccc(Cl)c([N+](=O)[O-])c1)C(C)C | 5.8% | -9.3% | -10.6% | 3.4% | -6.0% | nt
CCOc1ccc(N2C(=O)CC(N)C2=O)cc1 (stereo not given) | -3.5% | 1.12µM* | -6.3% | -6.0% | ? | 39.8µM*
N#Cc1ccc(N2C(=O)[C@@H]3C(C(=O)c4cnccn4)=NN[C@@H]3C2=O)cc1 | -5.1% | 14.1µM* | -16.0% | ? | ? | nt
O=C(Cn1cnc2ccccc2c1=O)NCc1cccs1 | 0.5% | 1.0% | 3.3% | 3.1% | 3.0% | nt
COc1ccc(OC)c(-c2noc(N3CCN(c4cc(C)ccc4C)CC3)n2)c1 | 5.0% | nt | -10.6% | nt | -14.1% | nt
CC1CCN(C(=O)c2cc(-c3ccc(Cl)cc3)on2)CC1 | -5.7% | nt | -8.9% | nt | -1.4% | nt
SMILES | Tau FP inhib | ALDH1A1 inh | Tau fluor counter | JMJD2E inh | Tau fibril ThT | HPGD inh
CCN(CC)S(=O)(=O)c1ccc(O)c(NC(=O)c2ccc(N3CCOCC3)c([N+](=O)[O-])c2)c1 | 7.1% | 0.708µM* | -19.5% | 5.2% | -17.0% | 31.6µM*
CSc1nnc(C)c(/C=C/Nc2ccc(F)cc2)n1 | -5.5% | -7.0% | -21.5% | -2.0% | ? | -15.4%
CC1(C)CC(=O)C(C=NCCN2CCN(C3CC(=O)N(c4ccc(Cl)c(Cl)c4)C3=O)CC2)=C(O)C1 (stereo not given) | -1.3% | 22.4µM* | -14.5% | -0.5% | -7.1% | nt
CCc1nnc(NS(=O)(=O)c2ccc(NC(=S)NC(=O)/C=C/c3ccccc3)cc2)s1 | 4.1% | ? | -8.1% | 8.6% | ? | ?
CC(=C1C(=O)c2ccccc2C1=O)N1CCN(CCN=CC2=C(O)CC(C)(C)CC2=O)CC1 | 5.1% | 14.1µM* | 1.3% | 4.5% | -7.1% | -3.7%
C[C@]1(OC(=O)/C=C\c2ccccc2)C[C@@H](O)[C@@]2(O)C=CO[C@@H](O[C@H]3O[C@@H](CO)[C@@H](O)[C@@H](O)[C@@H]3O)[C@H]21 | nt | 23.6%[20.9 µM] | nt | -2.5%[25.5 µM] | nt | -6.5%
CCNC(=S)N/N=C/c1ccccc1[N+](=O)[O-] | 4.8% | 3.0% | 0.3% | 6.9% | 3.9% | nt
CCOC(=O)c1c(C)[nH]c(C)c1S(=O)(=O)N1CCCC(C(=O)Nc2cccc(CC)c2)C1 (stereo not given) | -3.4% | nt | -25.9% | nt | 0.7% | nt
COc1ccccc1C(=O)NCCn1cc(SCC(=O)Nc2nnc(C)s2)c2ccccc21 | 4.9% | 0.316µM* | -16.6% | 8.0% | ? | -15.0%
CCOc1ccccc1CNC(=O)c1cnc2sc(N3CCC(C)CC3)nn2c1=O | -5.4% | nt | -8.5% | nt | -13.3% | nt
COC(=O)c1cccc(-n2nnnc2SCC(=O)Nc2cc(C)on2)c1 | -6.4% | 11.2µM* | -5.4% | 7.0% | -0.8% | nt
CCCSc1nc(N2CCOCC2)c2c(c1C#N)CCCC2 | -8.4% | 14.1µM* | -12.0% | -3.5% | ? | nt
Cc1ccc(CNC(=O)Cn2c3ncccc3c(=O)n2-c2ccccc2)cc1 | -2.7% | nt | -14.3% | nt | 14.1% | nt
COc1cc(/C=C2/SC(=O)N(Cc3ccccc3Cl)C2=O)ccc1OCc1ccncc1 | 2.9% | 0.447µM* | -7.3% | 3.6% | -6.1% | 1.4%
CC1OC(OCC2OC(Oc3c(-c4ccc(O)cc4)oc4cc(O)cc(O)c4c3=O)C(O)C(O)C2O)C(O)C(O)C1O (stereo not given) | 6.6% | 0.8% | -3.4% | -0.2% | -4.4% | nt
CCOc1cc(C)c(C(C)C)cc1S(=O)(=O)N1CCN(C)CC1 | -8.2% | 5.01µM* | 2.6% | 4.4% | -0.1% | -15.1%
CC(C)n1c(=O)c2oc3ccccc3c2n(CC(=O)Nc2ccccc2Cl)c1=O | -6.6% | nt | 6.2% | nt | 16.4% | nt
COC(=O)Cc1c(O)ccn(Cc2ccc3c(c2)OCO3)c1=O | 4.5% | 12.0% | 5.3% | -2.9% | 2.6% | nt
Cc1ccc(F)cc1NC(=O)C1CC(=O)N(CCc2ccccc2)C1 (stereo not given) | -3.8% | 14.7% | -5.5% | 8.0% | -2.4% | nt
CC(NCc1ccc2c(c1)OCO2)C(=O)NC1CCCCC1 (stereo not given) | 5.9% | 35.5µM* | 7.8%[2.34 µM] | 2.4% | -10.2% | nt
